Assay [1] can be described thus: yeast TOR pathway RPL19A-GFP modulators, primary screen, cell-based, S. cerevisiae, multiplex flow cytometry (AID 1862).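 Note: lower values mimic rapamycin by blocking the RPL19A rise seen in DMSO cells.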 The settings on record: S. cerevisiae RPL19A-GFP strain, flow cytometry fluorescence, 3 h; at 10 µM; stronger effect = lower value. For orientation: Flow cytometry measures light scatter and fluorescence of single cells or particles in a stream.
Assay [2] in a line: modulators of MEP2-GFP levels in yeast, primary screen, S. cerevisiae, multiplex flow cytometry (AID 1867;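 active = GFP response, as percent of the DMSO control, above the screen-wide mean plus 3 SD, about 139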;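 note: median GFP channel fluorescence of barcode-gated MEP2-GFP cells measured by flow cytometry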). The settings on record: S. cerevisiae MEP2-GFP strain, 3 h, at 10 µM, stronger effect = higher value, 100% means same as DMSO wells.
The nature of assay [3]: modulators of CIT2-GFP expression in yeast, primary screen, S. cerevisiae, GFP fusion, multiplex flow cytometry (AID 1870;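 active = percent response above a set limit, the screen-wide mean plus 3 SD, cut at about 130% in these data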;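 note: barcoded CIT2-GFP strain pooled with four other GFP strains with rapamycin as positive control; median GFP fluorescence per well over plate mean of DMSO wells so 100% = DMSO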). The following applies: 3 h, at 10 µM, stronger effect = higher value.
Assay [4] can be described thus: modulators of LAP4-GFP expression in yeast, primary screen, S. cerevisiae, multiplex flow cytometry (AID 1873;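 active = GFP signal, as percent of the solvent control, above the screen mean plus 3 SD, about 149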). The settings on record: 3 h, at 10 µM, stronger effect = higher value.
Assay [5] can be described thus: modulators of AGP1-GFP expression in yeast TOR pathway, primary screen, cell-based, multiplex flow cytometry, S. cerevisiae (AID 1887;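 active = GFP signal above the screen-wide mean plus 3 SD, that is over about 124.5% of the solvent control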;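 note: AGP1-GFP fusion strain of S. cerevisiae within a five-strain barcoded multiplex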). The following applies: 3 h, at 10 µM, stronger effect = higher value.
A short description of assay [6]: inhibitors of CD8+ T cell-vesicle binding, pilot screen, LFA-1/ICAM-1 modulator project, MLPCN validation set, flow cytometry (AID 2523;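 active = response below a set limit, under 55% cells CD8-positive and vesicle-bound, and CD8 cells' 90th-percentile brightness under 279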;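 for vesicle binding response: mean PE anti-B7-1 fluorescence of CD8+ cells relative to row control; 100% = QL9-loaded vesicles with DMSO vehicle in the same plate row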). The following applies: 2C mouse CD8+ T cells, at 7 µM, stronger effect = lower value; double positive events: measured here: CD8+/vesicle+ event percentage.
For assay [7], the target named is Integrin beta-1 (Homo sapiens) + Integrin alpha-4 (Homo sapiens) (UniProt P13612+P05556). The assay can be described thus: inhibition of HUTS-21 binding to VLA-4, pilot screen, VLA-4 allosteric modulator project, U937 cells, HUTS-21 mAb, flow cytometry, validation set (AID 2674;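 active = inhibition above 50%, about 3 SD of the validation set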;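 note: antibody binding induced by the VLA-4 ligand LDV present at three times its Kd; 0% = LDV ligand with antibody and no compound and 100% = antibody without LDV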). The settings on record: HUTS-21 LIBS mAb binding, at 6.7 µM, stronger effect = higher value, binding induced by LDV ligand.

Assay [8] is described as follows: superoxide lowering in aged yeast cells, pilot screen, validation compound set (AID 2706;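 active = superoxide response below 65% of plate, a cut near 3 SD across the whole screen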;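 note: yeast exposed to compound for one week at 30 degrees C before staining; 100% = mean of all compound wells on the same plate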). The following applies: S. cerevisiae aging, superoxide DHE fluorescence; at 10 µM, stronger effect = lower value.
Assay [9] concerns the target Beta-adrenergic receptor kinase 1 (Homo sapiens) (UniProt P25098). Description: GRK2 binders displacing RNA aptamer, biochemical, validation, human GRK2, bead flow cytometry (AID 488806;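 active = aptamer binding inhibition above 30%, about 3 SD of noise from non-fluorescent compounds; inactive = inhibition at or below 30%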). The settings on record: bead-bound GRK2, FAM-aptamer displacement, at 10 µM, stronger effect = higher value.
Assay [10] deals with AP-2 complex subunit beta (Homo sapiens) (UniProt P63010). The assay can be described thus: inhibitors of arrestin peptide binding to AP2, pilot screen, biochemical, validation set, GST-AP2 beads, flow cytometry (AID 504541;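 active = inhibition above 54%, about 3 SD of non-fluorescent compounds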;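 note: AP2 carries R879A mutation and is captured from E. coli lysate; bead-bound FITC arrestin peptide fluorescence measuring arrestin peptide binding to AP2; 0% = DMSO wells and 100% = excess unlabeled arrestin peptide control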). The following applies: FITC arrestin peptide, at 10 µM, stronger effect = higher value, AP2 beta2 appendage fragment, R879A mutant.
The nature of assay [11]: yeast V-ATPase proton transport modulators, S. cerevisiae, pHLuorin, HTS validation (AID 504600; in the data active = response above about 15%;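 note: plate controls were DMSO for no effect and reference compound for full effect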). The settings on record: S. cerevisiae pHLuorin cytosolic pH, at 10 µM, stronger effect = higher value.
Assay [12] has as its system anti-desmoglein-3 scFv antibody binding to human DSG3. The assay can be described thus: inhibitors of anti-DSG3 scFv binding to DSG3, pilot screen, biochemical, validation compound set, bead-based, flow cytometry (AID 588368;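 active = binding below the plate cutoff, the plate median minus 3 SD, with a reading above zero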;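 note: signal is the median channel fluorescence of bead-bound GFP antibody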). The settings on record: Protein G beads, DSG3-Fc, scFv-GFP binding, at 10 µM, stronger effect = lower value.
Assay [13] is described as follows: inhibitors of fungal efflux pumps CDR1, CDR2, MDR1, pilot screen, validation compound set, multiplex, phenotypic (AID 588506;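 active = efflux inhibition above 0.42, the validation set average plus 4 SD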;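 note: Nile Red retained in cells so higher fluorescence means more efflux inhibition; 0 = negative control wells and 1 = enniatin B 25 µM full block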). The settings on record: S. cerevisiae pump-expressing triplex, Nile Red efflux flow cytometry; at 10 µM; stronger effect = higher value; the pumps come from Candida albicans.
The target of assay [14] is ATP-binding cassette sub-family B member 6 (Homo sapiens) (UniProt Q9NP58). Description: ABCB6 transporter inhibitors, pilot screen, K562-ABCB6 cells, flow cytometry, validation set (AID 588550;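 active = inhibition above the screen-wide mean plus 3 SD, about 51%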;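 note: 0% = DMSO wells and 100% = benzethonium chloride 70 µM positive control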). The following applies: K562-ABCB6 porphyrin accumulation, 1 h, at 10 µM, stronger effect = higher value.
Assay [15] can be described thus: promoters of myeloid differentiation in arrested cells, primary screen, cell-based, GFP/MAC1 double positive, flow cytometry, validation set (AID 588685;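 active = differentiation response of at least 50%, scaled between solvent and reference control, from cells with both markers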;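 note: compound exposure lasts four days before antibody staining and flow analysis; 0% = DMSO wells and 100% = 5 µM fulvestrant positive control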). The following applies: ER-HoxA9 marrow cells, stronger effect = higher value, normalized: vehicle 0, fulvestrant 100.

Inconclusive results are not listed. Active and inactive are the calls of the source. Cut-off read from the data, not from the text of the source, unless noted: active = percent of DMSO control GFP below about 86%; inactive = the rest, inconclusive results apart.

This is an account of results in PubChem BioAssay.

Chain of AP-2 complex subunit beta (Homo sapiens) (P63010 whole entry, looked up, the tested form may be a part, one chain of several): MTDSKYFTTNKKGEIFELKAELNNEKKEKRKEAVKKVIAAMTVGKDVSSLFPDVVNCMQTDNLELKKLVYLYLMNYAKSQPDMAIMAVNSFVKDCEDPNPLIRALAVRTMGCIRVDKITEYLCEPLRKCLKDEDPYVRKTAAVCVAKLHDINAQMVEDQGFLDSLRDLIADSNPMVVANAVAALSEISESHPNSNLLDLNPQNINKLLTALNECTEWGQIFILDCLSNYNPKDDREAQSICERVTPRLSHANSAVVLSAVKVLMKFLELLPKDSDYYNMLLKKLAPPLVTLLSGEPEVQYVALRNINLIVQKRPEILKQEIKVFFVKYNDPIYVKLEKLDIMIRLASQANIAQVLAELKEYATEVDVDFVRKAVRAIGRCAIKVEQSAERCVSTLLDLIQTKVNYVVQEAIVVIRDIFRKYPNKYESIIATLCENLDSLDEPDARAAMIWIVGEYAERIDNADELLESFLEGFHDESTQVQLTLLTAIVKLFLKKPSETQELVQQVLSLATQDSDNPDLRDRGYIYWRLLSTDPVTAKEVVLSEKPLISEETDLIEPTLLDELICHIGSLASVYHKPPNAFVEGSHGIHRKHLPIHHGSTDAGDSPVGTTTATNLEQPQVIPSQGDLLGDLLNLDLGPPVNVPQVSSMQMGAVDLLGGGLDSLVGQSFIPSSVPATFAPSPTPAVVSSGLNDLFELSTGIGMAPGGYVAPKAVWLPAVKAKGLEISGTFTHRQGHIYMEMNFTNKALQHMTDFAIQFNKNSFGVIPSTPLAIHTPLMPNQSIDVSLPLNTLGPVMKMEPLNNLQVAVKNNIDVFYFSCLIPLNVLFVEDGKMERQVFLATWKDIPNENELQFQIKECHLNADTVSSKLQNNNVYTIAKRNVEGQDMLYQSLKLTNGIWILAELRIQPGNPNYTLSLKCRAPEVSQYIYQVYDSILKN
Chain of Integrin beta-1 (Homo sapiens) + Integrin alpha-4 (Homo sapiens) (P05556 whole entry, looked up): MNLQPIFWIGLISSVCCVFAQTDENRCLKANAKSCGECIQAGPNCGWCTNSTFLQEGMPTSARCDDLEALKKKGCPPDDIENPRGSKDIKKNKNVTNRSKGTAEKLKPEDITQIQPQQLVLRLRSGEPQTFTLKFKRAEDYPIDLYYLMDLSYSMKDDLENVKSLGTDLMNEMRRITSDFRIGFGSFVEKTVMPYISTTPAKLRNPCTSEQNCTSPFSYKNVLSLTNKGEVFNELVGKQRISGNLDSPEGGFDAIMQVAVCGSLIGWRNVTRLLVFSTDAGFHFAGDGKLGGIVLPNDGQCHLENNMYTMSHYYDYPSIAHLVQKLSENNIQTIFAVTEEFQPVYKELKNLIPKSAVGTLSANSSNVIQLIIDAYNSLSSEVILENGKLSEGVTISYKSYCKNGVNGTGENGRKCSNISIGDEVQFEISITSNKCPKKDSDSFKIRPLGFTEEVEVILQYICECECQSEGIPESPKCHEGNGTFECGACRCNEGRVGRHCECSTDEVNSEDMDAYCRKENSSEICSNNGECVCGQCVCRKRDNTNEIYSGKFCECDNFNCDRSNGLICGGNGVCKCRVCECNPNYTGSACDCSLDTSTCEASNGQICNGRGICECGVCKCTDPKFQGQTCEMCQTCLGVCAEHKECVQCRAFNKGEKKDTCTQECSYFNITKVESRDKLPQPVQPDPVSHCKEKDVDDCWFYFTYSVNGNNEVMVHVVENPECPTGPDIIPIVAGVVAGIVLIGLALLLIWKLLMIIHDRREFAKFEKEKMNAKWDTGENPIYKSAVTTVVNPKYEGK
Chain of Integrin beta-1 (Homo sapiens) + Integrin alpha-4 (Homo sapiens) (P13612 whole entry, looked up): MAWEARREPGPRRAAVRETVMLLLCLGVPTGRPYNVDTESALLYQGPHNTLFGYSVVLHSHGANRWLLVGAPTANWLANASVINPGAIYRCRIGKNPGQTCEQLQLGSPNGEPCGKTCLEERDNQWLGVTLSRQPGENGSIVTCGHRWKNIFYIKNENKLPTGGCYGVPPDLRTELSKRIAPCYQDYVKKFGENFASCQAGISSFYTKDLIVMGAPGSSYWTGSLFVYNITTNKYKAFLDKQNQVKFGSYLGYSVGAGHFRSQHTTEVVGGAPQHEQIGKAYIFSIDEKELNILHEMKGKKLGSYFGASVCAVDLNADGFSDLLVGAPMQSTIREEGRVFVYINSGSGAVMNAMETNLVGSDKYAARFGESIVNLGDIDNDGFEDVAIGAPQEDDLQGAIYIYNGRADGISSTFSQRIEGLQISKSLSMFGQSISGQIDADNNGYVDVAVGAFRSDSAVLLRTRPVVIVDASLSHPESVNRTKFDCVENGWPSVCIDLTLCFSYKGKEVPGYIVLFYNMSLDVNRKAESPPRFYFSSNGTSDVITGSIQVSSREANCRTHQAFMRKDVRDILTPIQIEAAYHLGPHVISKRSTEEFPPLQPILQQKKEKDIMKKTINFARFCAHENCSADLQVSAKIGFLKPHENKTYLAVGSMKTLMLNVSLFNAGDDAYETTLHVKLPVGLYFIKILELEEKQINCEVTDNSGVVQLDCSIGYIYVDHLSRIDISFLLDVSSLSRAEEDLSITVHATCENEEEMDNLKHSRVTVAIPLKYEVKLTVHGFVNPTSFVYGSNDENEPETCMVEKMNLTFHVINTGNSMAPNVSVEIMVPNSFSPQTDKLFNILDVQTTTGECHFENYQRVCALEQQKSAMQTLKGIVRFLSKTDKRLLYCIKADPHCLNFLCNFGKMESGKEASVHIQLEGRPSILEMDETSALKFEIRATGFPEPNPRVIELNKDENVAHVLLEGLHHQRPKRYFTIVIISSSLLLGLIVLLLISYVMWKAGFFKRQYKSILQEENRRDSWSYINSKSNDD
Chain of Beta-adrenergic receptor kinase 1 (Homo sapiens) (P25098 whole entry, looked up): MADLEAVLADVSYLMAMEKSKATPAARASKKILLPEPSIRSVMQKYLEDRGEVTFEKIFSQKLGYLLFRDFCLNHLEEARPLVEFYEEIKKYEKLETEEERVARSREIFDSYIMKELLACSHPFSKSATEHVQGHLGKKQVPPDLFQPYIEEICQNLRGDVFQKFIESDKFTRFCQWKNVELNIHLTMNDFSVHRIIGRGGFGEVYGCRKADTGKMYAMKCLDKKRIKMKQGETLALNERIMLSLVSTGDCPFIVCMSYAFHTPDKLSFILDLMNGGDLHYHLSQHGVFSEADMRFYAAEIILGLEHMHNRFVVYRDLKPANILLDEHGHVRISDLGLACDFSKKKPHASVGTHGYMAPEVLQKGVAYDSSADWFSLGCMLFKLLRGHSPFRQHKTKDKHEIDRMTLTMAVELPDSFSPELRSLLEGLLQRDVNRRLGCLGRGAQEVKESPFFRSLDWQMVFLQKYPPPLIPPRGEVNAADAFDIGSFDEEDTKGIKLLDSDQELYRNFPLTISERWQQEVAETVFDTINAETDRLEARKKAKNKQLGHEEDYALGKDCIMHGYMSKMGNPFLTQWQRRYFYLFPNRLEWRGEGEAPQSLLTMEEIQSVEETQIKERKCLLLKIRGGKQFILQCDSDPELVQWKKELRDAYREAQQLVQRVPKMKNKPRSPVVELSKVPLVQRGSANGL
Chain of ATP-binding cassette sub-family B member 6 (Homo sapiens) (Q9NP58 whole entry, looked up): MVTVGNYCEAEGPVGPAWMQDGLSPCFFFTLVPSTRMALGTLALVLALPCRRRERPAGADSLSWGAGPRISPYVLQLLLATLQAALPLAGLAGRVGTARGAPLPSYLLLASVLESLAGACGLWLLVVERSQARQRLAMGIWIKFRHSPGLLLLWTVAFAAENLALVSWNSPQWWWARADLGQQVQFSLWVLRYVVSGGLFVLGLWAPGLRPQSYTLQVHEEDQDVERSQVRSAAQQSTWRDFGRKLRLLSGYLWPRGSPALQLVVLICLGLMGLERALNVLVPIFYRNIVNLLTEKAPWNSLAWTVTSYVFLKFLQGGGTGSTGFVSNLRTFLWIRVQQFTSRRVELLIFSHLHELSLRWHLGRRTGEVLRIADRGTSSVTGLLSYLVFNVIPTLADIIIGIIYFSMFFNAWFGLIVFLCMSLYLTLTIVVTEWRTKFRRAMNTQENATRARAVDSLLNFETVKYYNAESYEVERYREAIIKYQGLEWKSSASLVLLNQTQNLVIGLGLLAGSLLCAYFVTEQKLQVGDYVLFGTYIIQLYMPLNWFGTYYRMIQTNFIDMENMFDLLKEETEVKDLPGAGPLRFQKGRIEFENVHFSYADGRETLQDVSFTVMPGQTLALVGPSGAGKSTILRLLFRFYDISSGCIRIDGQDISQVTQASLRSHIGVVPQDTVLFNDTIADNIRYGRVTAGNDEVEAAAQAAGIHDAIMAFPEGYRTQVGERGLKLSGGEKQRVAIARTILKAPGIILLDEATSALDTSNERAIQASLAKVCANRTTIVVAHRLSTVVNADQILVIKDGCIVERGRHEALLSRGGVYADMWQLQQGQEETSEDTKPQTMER

Broadly, the inhibition is the change of the read-out against control, counted positive when it falls. `CC[n+]1c(C)sc2cc(C)ccc21`: in assay [1], the percent of DMSO control GFP was 96.4% (inactive). Besides, the GFP response vs DMSO in assay [2] was 103% (inactive); in assay [4] it was 116% (inactive). In [3], the percent response of DMSO control was 87.1% (inactive). For the same compound, the GFP response, % of DMSO in [5] is 95.4% (inactive). The compound also displayed a double positive events in assay [6] of 50%. Besides, the vesicle binding response in assay [6] was 138% (inactive). The inhibition in assay [7] was -11.4% (inactive); in [10] it was -14% (inactive); in assay [14], 15% (inactive). For the same compound, in assay [8], the superoxide response (% of plate) is 106% (inactive). The aptamer binding inhibition in [9] is 6% (inactive). Besides, the response in assay [11] is -1.58% (inactive). Further, the binding (% of control) in [12] is 102% (inactive). In [13], the efflux inhibition (fraction of control) was 0.44 (active). Also, the differentiation response in assay [15] was -13.1% (inactive).
For the compound `C[C@@H]1C[C@H]2[C@@H]3CCC4=CC(=O)C=C[C@]4(C)[C@@]3(F)[C@@H](O)C[C@]2(C)[C@@]1(O)C(=O)COP(=O)(O)O`, the percent of DMSO control GFP in assay [1] is 104% (inactive). Further, the GFP response vs DMSO in assay [2] is 98.9% (inactive); in assay [4], 83.3% (inactive). Moreover, the percent response of DMSO control in [3] was 101% (inactive). Further, the GFP response, % of DMSO in [5] is 93% (inactive). Moreover, in assay [6], the double positive events is 53.3%. Moreover, the vesicle binding response in assay [6] is 126% (inactive). Also, the inhibition in assay [7] was 20.3% (inactive); in assay [10], -3.37% (inactive); in [14], 10% (inactive). The superoxide response (% of plate) in assay [8] is 106% (inactive). For the same compound, the aptamer binding inhibition in [9] is 2% (inactive). The response in assay [11] was 4.69% (inactive). The binding (% of control) in assay [12] is 96.9% (inactive). Further, the efflux inhibition (fraction of control) in assay [13] was -0.09 (inactive). Moreover, the differentiation response in assay [15] is -13.1% (inactive).
For `CCn1cc(C(=O)O)c(=O)c2cnc(N3CCNCC3)nc21`, the percent of DMSO control GFP in assay [1] was 99.1% (inactive). Also, the GFP response vs DMSO in assay [2] is 99.9% (inactive); in [4], 91.3% (inactive). The percent response of DMSO control in assay [3] was 104% (inactive). Moreover, the GFP response, % of DMSO in [5] is 99.7% (inactive). Further, the double positive events in [6] was 61%. In addition, the vesicle binding response in [6] was 164% (inactive). Further, the inhibition in [7] was 7.22% (inactive); in [10] it was 32.7% (inactive); in assay [14], 6% (inactive). For the same compound, the superoxide response (% of plate) in [8] is 85.2% (inactive). Further, in assay [9], the aptamer binding inhibition was 0% (inactive). The response in assay [11] is -7.56% (inactive). Also, the binding (% of control) in [12] was 99% (inactive). In addition, in assay [13], the efflux inhibition (fraction of control) is -0.31 (inactive). The differentiation response in [15] was -19.6% (inactive).
`Cc1ccccc1C(OCCN(C)C)c1ccccc1` (stereo not given): the percent of DMSO control GFP in [1] was 101% (inactive). Moreover, the results for the GFP response vs DMSO in assay [2] and in assay [4] were 98.9% (inactive) and 85.3% (inactive), respectively. Also, in assay [3], the percent response of DMSO control is 102% (inactive). The GFP response, % of DMSO in assay [5] was 94.6% (inactive). The double positive events in assay [6] was 51.2%. Moreover, the vesicle binding response in assay [6] is 111% (inactive). Besides, the results for the inhibition in assay [7], in assay [10] and in assay [14] were 10.9% (inactive), -8.71% (inactive) and 4% (inactive), respectively. Further, in assay [8], the superoxide response (% of plate) is 106% (inactive). In assay [9], the aptamer binding inhibition was 1% (inactive). For the same compound, in assay [11], the response is 9.28% (inactive). For the same compound, the binding (% of control) in [12] is 98.7% (inactive). Besides, in assay [13], the efflux inhibition (fraction of control) is 0.03 (inactive). Further, the differentiation response in assay [15] is -22.8% (inactive).
Consider `CC1(C)c2ccccc2N2CC(=O)N(CC(N)=O)C21C` (stereo not given), for which the percent of DMSO control GFP in assay [1] is 103% (inactive). Also, the values for the GFP response vs DMSO in assay [2] and in assay [4] were 99.9% (inactive) and 109% (inactive), respectively. The percent response of DMSO control in [3] was 103% (inactive). The GFP response, % of DMSO in assay [5] is 105% (inactive). Further, the double positive events in assay [6] turned out to be 61.8%. Moreover, the vesicle binding response in [6] was 243% (inactive). Besides, the figures for the inhibition in [7], in [10] and in assay [14] were -5.84% (inactive), -1.94% (inactive) and 11% (inactive), respectively. For the same compound, the superoxide response (% of plate) in assay [8] is 108% (inactive). Moreover, the aptamer binding inhibition in [9] was 3% (inactive). In addition, the response in assay [11] was 3.96% (inactive). For the same compound, the binding (% of control) in [12] was 97.8% (inactive). For the same compound, the efflux inhibition (fraction of control) in assay [13] was -0.35 (inactive). Moreover, in assay [15], the differentiation response is -21.2% (inactive).
